For some of these results: Measured potencies and affinities stand elsewhere. The source made the active and inactive calls. Unless noted, how the calls were made is not given here.

Chain of Plasmodium falciparum protein kinase 6 (PK6, PF3D7_1337100) (Q8IDW1 1-305): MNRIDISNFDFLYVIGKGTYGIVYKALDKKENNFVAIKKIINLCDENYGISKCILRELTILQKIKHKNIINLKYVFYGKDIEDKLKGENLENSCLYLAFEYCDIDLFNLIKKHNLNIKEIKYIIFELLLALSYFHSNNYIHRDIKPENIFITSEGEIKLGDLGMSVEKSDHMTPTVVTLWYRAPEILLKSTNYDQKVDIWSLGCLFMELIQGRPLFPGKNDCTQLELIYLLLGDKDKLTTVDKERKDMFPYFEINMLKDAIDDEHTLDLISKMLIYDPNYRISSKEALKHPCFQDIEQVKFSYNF
Chain of Calcium-dependent protein kinase 4 (Plasmodium falciparum (isolate 3D7)) (Q8IBS5 whole entry, looked up): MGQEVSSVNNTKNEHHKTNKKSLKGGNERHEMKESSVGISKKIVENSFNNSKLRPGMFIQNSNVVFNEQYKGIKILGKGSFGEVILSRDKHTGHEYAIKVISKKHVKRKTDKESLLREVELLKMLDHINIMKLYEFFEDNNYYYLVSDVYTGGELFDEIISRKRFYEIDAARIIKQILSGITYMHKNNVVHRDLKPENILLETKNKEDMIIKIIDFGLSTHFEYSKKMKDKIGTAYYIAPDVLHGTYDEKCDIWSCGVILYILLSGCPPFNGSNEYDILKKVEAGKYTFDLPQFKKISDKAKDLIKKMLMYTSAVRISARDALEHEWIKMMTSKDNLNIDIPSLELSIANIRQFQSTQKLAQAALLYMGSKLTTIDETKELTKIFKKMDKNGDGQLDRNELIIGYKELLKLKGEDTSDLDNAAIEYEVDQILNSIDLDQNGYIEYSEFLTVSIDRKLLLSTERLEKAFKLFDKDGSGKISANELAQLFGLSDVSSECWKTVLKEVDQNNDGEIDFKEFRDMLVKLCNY

The first assay has as its target Plasmodium falciparum protein kinase 6 (PK6, PF3D7_1337100) (UniProt Q8IDW1). Description: PfPK6 kinase inhibitors, biochemical, TCAMS library (AID 1159586). As to conditions: recombinant PfPK6, Kinase-Glo ATP depletion luminescence. In general terms: In Kinase-Glo more light means more ATP remaining.
As to `CCCN(c1ccc(O)c(CN2CCCCC2)c1)c1ccc([N+](=O)[O-])cn1`, the outcome was inactive.

Take `CCc1ccc(Cc2cnc3nc(N)nc(N)c3c2C)cc1`: the outcome was inactive.

For the molecule `CCNCCCC(C)Nc1ccnc2cc(Cl)ccc12` (stereo unspecified), the outcome was inactive.

`c1ccc(CN2CCN(CCCCNc3c4ccccc4nc4ccccc34)CC2)cc1`: the outcome was inactive.

For `Cc1nc2ccc(S(=O)(=O)Nc3ccc(C(=O)N[C@@H](CCC(=O)O)C(=O)O)cc3)cc2c(=O)[nH]1`, the outcome was inactive.

`CC(C)(C)c1ccc(-c2nnc(N)nc2N)cc1`: the result was inactive.

Take `CCC(=C(CC)c1ccc(O)c(CNC2CCCCC2)c1)c1ccc(O)c(CNC2CCCCC2)c1`: the result was inactive.

As to `Cc1[nH]c(C)c(-c2ccc(Oc3ccc(Cl)cc3)cc2)c(=O)c1I`, the outcome was inactive.

`Nc1nc(N)c2c3c(ccc2n1)NCCC3`: the outcome was inactive.

Regarding `Cc1[nH]c(C)c(-c2ccc(Oc3ccc(Cl)cc3)c(Cl)c2)c(=O)c1Br`, the result was inactive.

For the molecule `CCN(CC)CCNc1cc(C)nc(/N=C(\N)Nc2ccc(Cl)cc2)n1`, the result was inactive.

`CC(C)CNc1nc(N)nc2ccc3c(ccn3CC(C)C)c12`: the outcome was inactive.

For the molecule `CCNC(=O)CCc1cccc(Br)c1`, the outcome was inactive.

The target in another assay is Protein kinase 7 (PK7), Plasmodium falciparum 3D7 (PF3D7_0213400) (UniProt Q7YTF7). Kind of assay: inhibition of Plasmodium PK7 catalytic activity – biochemical, TCAMS antimalarial set, Kinase-Glo luminescence (AID 1159587). The conditions noted are these: recombinant PfPK7, Kinase-Glo ATP depletion luminescence.
Chain of Protein kinase 7 (PK7), Plasmodium falciparum 3D7 (PF3D7_0213400) (Q7YTF7 1-343): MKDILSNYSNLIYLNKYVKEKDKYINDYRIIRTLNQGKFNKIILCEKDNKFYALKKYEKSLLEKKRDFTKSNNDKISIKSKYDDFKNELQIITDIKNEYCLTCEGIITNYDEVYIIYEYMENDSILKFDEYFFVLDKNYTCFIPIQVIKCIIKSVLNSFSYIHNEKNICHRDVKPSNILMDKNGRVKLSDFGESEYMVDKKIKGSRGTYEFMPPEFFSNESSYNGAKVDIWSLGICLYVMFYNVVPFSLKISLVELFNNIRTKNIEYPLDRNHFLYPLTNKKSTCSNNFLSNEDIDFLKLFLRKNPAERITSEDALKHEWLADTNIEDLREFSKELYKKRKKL
For the molecule `Nc1nc(N)c2c(Oc3ccc(Cl)c(Cl)c3)cccc2n1`, the outcome was inactive.

As for `COc1ccc(OC)c(Cc2c(C)nc3nc(N)nc(N)c3c2C)c1`, the result was inactive.

For the molecule `CC(C)(C)c1ccc(-c2nc3c(ccc4nc(N)nc(N)c43)[nH]2)cc1`, the outcome was inactive.

As for `CC(=O)Nc1ccc(OCCCCCOc2ccc(NC(C)=O)cc2Cl)c(Cl)c1`, the outcome was inactive.

As to `CCOc1cc(Cc2cnc(N)nc2N)ccc1OC`, the outcome was inactive.

Turning to `CCCCNCc1ccc(OCc2cccc(COc3ccc(CNCCCC)cc3I)c2)c(I)c1`, the outcome was inactive.

`COc1cc(Cc2cnc(N)nc2N)cc(OCCCCc2ccc([N+](=O)[O-])cc2)c1OC`: the outcome was inactive.

On to `CC(C)c1ccc2c(c1)C(=O)c1ccc(C(=O)O)cc1S2(=O)=O`, for which the outcome was inactive.

Consider `Nc1ncc(-c2ccc(S(=O)(=O)Nc3ccc(C(=O)N[C@@H](CCC(=O)O)C(=O)O)cc3)cc2)c(=O)[nH]1`, for which the result was inactive.

`Cn1c(=N)cc(-c2cccc(I)c2)c2c(=O)[nH]c(N)nc21`: the result was inactive.

Regarding `Nc1nc(N)c2c(ccc3c2ccn3Cc2ccc(Br)cc2)n1`, the result was inactive.

Consider `COc1ccc(OC)c(CC2c3ccc(Br)c(O)c3CCN2C)c1` (stereo unspecified), for which the result was inactive.

Take `Oc1cc2ccccc2cc1CNC1CCCCC1`: the result was inactive.

On to `COc1ccccc1-c1nc2c(ccc3nc(N)nc(N)c32)[nH]1`, for which the outcome was inactive.

On to `Nc1nc(N)c2c(Oc3cc(Cl)c(Cl)c(Cl)c3)cccc2n1`, for which the outcome was inactive.

`Cc1nc(C)c(-c2ccc(Oc3ccc(OC(F)(F)F)cc3)cc2)c(OC(=O)c2ccc(CN(C)C)cc2)c1Cl`: the result was inactive.

With `CN(C)S(=O)(=O)n1ncc2c3c(N)nc(N)nc3ccc21`, the outcome was inactive.

As to `NC(N)=NC(=O)Nc1cc(F)c(Cl)c(Cl)c1`, the outcome was inactive.

With `Cc1nc(C)c(-c2ccc(Oc3ccc(OC(F)(F)F)cc3)cc2)c(OC(=O)c2ccccc2)c1Cl`, the outcome was inactive.

For `Nc1nc(N)c2c(Sc3ccc(F)cc3)cccc2n1`, the result was inactive.

`CN=C(N)c1ccc(NC(=O)C=Cc2ccc(C(=O)Nc3ccc(C(N)=NC)cc3)cc2)cc1`: the result was inactive.

`CC(=O)Oc1c(Cl)c(C)nc(C)c1-c1ccc(Oc2ccc(Cl)cc2)cc1`: the result was inactive.

On to `NC(N)=NC(=O)Nc1cc(Br)c(Cl)c(C(F)(F)F)c1`, for which the result was inactive.

For the molecule `Cc1nc2nc(N)nc(N)c2c(C)c1Cc1ccc([N+](=O)[O-])cc1`, the outcome was inactive.

Turning to `CN(C)S(=O)(=O)n1ccc2c3c(N)nc(N)nc3ccc21`, the outcome was inactive.

For `NC(=NCC1CC1c1ccccc1)c1cccc(C(N)=NCC2CC2c2ccccc2)n1` (stereo unspecified), the outcome was inactive.

`CCCN(c1ccc(O)c(CN2CCCCC2)c1)c1ccc([N+](=O)[O-])cn1`: the outcome was inactive.

On to `CCc1ccc(Cc2cnc3nc(N)nc(N)c3c2C)cc1`, for which the outcome was inactive.

Regarding `CCNCCCC(C)Nc1ccnc2cc(Cl)ccc12` (stereo unspecified), the result was inactive.

In the case of `c1ccc(CN2CCN(CCCCNc3c4ccccc4nc4ccccc34)CC2)cc1`, the outcome was inactive.

With `Cc1nc2ccc(S(=O)(=O)Nc3ccc(C(=O)N[C@@H](CCC(=O)O)C(=O)O)cc3)cc2c(=O)[nH]1`, the outcome was inactive.

As for `CC(C)(C)c1ccc(-c2nnc(N)nc2N)cc1`, the outcome was inactive.

Regarding `CCC(=C(CC)c1ccc(O)c(CNC2CCCCC2)c1)c1ccc(O)c(CNC2CCCCC2)c1`, the outcome was inactive.

As to `Cc1[nH]c(C)c(-c2ccc(Oc3ccc(Cl)cc3)cc2)c(=O)c1I`, the result was inactive.

`Nc1nc(N)c2c3c(ccc2n1)NCCC3`: the result was inactive.

As for `Cc1[nH]c(C)c(-c2ccc(Oc3ccc(Cl)cc3)c(Cl)c2)c(=O)c1Br`, the outcome was inactive.

With `CCN(CC)CCNc1cc(C)nc(/N=C(\N)Nc2ccc(Cl)cc2)n1`, the outcome was inactive.

In the case of `CC(C)CNc1nc(N)nc2ccc3c(ccn3CC(C)C)c12`, the outcome was inactive.

Take `CCNC(=O)CCc1cccc(Br)c1`: the result was inactive.

The next assay concerns the target Calcium-dependent protein kinase 4 (Plasmodium falciparum (isolate 3D7)) (UniProt Q8IBS5). Description: PfCDPK4 kinase inhibitors, biochemical, TCAMS library (AID 1159588; cut-off not given, nearly all actives have IC50 up to about 0.91 µM). As to conditions: recombinant PfCDPK4, Kinase-Glo ATP depletion luminescence.
For the molecule `Nc1nc(N)c2c(Oc3ccc(Cl)c(Cl)c3)cccc2n1`, the result was inactive.

Turning to `COc1ccc(OC)c(Cc2c(C)nc3nc(N)nc(N)c3c2C)c1`, the outcome was inactive.

For the molecule `CC(C)(C)c1ccc(-c2nc3c(ccc4nc(N)nc(N)c43)[nH]2)cc1`, the outcome was inactive.

`CC(=O)Nc1ccc(OCCCCCOc2ccc(NC(C)=O)cc2Cl)c(Cl)c1`: the result was inactive.

In the case of `CCOc1cc(Cc2cnc(N)nc2N)ccc1OC`, the outcome was inactive.

Turning to `CCCCNCc1ccc(OCc2cccc(COc3ccc(CNCCCC)cc3I)c2)c(I)c1`, the result was inactive.

Regarding `COc1cc(Cc2cnc(N)nc2N)cc(OCCCCc2ccc([N+](=O)[O-])cc2)c1OC`, the outcome was inactive.

Regarding `CC(C)c1ccc2c(c1)C(=O)c1ccc(C(=O)O)cc1S2(=O)=O`, the outcome was inactive.

Regarding `Nc1ncc(-c2ccc(S(=O)(=O)Nc3ccc(C(=O)N[C@@H](CCC(=O)O)C(=O)O)cc3)cc2)c(=O)[nH]1`, the outcome was inactive.

Regarding `Cn1c(=N)cc(-c2cccc(I)c2)c2c(=O)[nH]c(N)nc21`, the outcome was inactive.

Take `Nc1nc(N)c2c(ccc3c2ccn3Cc2ccc(Br)cc2)n1`: the result was inactive.

Take `COc1ccc(OC)c(CC2c3ccc(Br)c(O)c3CCN2C)c1` (stereo unspecified): the outcome was inactive.

Consider `Oc1cc2ccccc2cc1CNC1CCCCC1`, for which the result was inactive.

Regarding `COc1ccccc1-c1nc2c(ccc3nc(N)nc(N)c32)[nH]1`, the outcome was inactive.

Turning to `Nc1nc(N)c2c(Oc3cc(Cl)c(Cl)c(Cl)c3)cccc2n1`, the outcome was inactive.

Consider `Cc1nc(C)c(-c2ccc(Oc3ccc(OC(F)(F)F)cc3)cc2)c(OC(=O)c2ccc(CN(C)C)cc2)c1Cl`, for which the result was inactive.

Consider `CN(C)S(=O)(=O)n1ncc2c3c(N)nc(N)nc3ccc21`, for which the outcome was inactive.

As for `NC(N)=NC(=O)Nc1cc(F)c(Cl)c(Cl)c1`, the outcome was inactive.

On to `Cc1nc(C)c(-c2ccc(Oc3ccc(OC(F)(F)F)cc3)cc2)c(OC(=O)c2ccccc2)c1Cl`, for which the result was inactive.

With `Nc1nc(N)c2c(Sc3ccc(F)cc3)cccc2n1`, the outcome was inactive.

`CN=C(N)c1ccc(NC(=O)C=Cc2ccc(C(=O)Nc3ccc(C(N)=NC)cc3)cc2)cc1`: the outcome was inactive.

Turning to `CC(=O)Oc1c(Cl)c(C)nc(C)c1-c1ccc(Oc2ccc(Cl)cc2)cc1`, the outcome was inactive.

As for `NC(N)=NC(=O)Nc1cc(Br)c(Cl)c(C(F)(F)F)c1`, the outcome was inactive.

As for `Cc1nc2nc(N)nc(N)c2c(C)c1Cc1ccc([N+](=O)[O-])cc1`, the outcome was inactive.

In the case of `CN(C)S(=O)(=O)n1ccc2c3c(N)nc(N)nc3ccc21`, the result was inactive.

Consider `NC(=NCC1CC1c1ccccc1)c1cccc(C(N)=NCC2CC2c2ccccc2)n1` (stereo unspecified), for which the outcome was inactive.

As for `CCCN(c1ccc(O)c(CN2CCCCC2)c1)c1ccc([N+](=O)[O-])cn1`, the outcome was inactive.

Turning to `CCc1ccc(Cc2cnc3nc(N)nc(N)c3c2C)cc1`, the result was inactive.

For the molecule `CCNCCCC(C)Nc1ccnc2cc(Cl)ccc12` (stereo unspecified), the outcome was inactive.

With `c1ccc(CN2CCN(CCCCNc3c4ccccc4nc4ccccc34)CC2)cc1`, the outcome was inactive.

On to `Cc1nc2ccc(S(=O)(=O)Nc3ccc(C(=O)N[C@@H](CCC(=O)O)C(=O)O)cc3)cc2c(=O)[nH]1`, for which the result was inactive.

`CC(C)(C)c1ccc(-c2nnc(N)nc2N)cc1`: the outcome was inactive.

For `CCC(=C(CC)c1ccc(O)c(CNC2CCCCC2)c1)c1ccc(O)c(CNC2CCCCC2)c1`, the outcome was inactive.

On to `Cc1[nH]c(C)c(-c2ccc(Oc3ccc(Cl)cc3)cc2)c(=O)c1I`, for which the result was inactive.

With `Nc1nc(N)c2c3c(ccc2n1)NCCC3`, the outcome was inactive.

`Cc1[nH]c(C)c(-c2ccc(Oc3ccc(Cl)cc3)c(Cl)c2)c(=O)c1Br`: the result was inactive.

As to `CCN(CC)CCNc1cc(C)nc(/N=C(\N)Nc2ccc(Cl)cc2)n1`, the outcome was inactive.

On to `CC(C)CNc1nc(N)nc2ccc3c(ccn3CC(C)C)c12`, for which the result was inactive.

As for `CCNC(=O)CCc1cccc(Br)c1`, the outcome was inactive.

Values taken from PubChem BioAssay.
